Out of some 220,000 compounds screened, about 2,000 (0.91%) were called active. Not shown: some 2% with an inconclusive outcome. These entries were drawn from the full list. Entries with a potency or affinity are not part of this list. A number with no mark means an inactive call. Cut-off read from the data, not from the text of the source: inconclusive = inhibition above about 80% without an active follow-up result; inactive = below that; test concentration not stated here.
experiment: M. tuberculosis H37Rv growth inhibitors, H37Rv strain (AID 1626); conditions: stronger effect = higher value, concentration not given here;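 note: bacteria incubated seven days before Alamar blue readout; 0% = bacteria only wells and 100% = bacteria with antibiotic wells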

Structure (SMILES)	inhibition [%]
Cc1cc(C(F)(F)F)nc(SCc2ccc(C(=O)O)o2)n1	-10.7
COc1ccc(Cn2c(=S)[nH]c3ccsc3c2=O)cc1	-1.7
O=c1[nH]cc(COCC(F)(F)C(F)(F)C(F)(F)F)c(=O)[nH]1	5.87
Cc1ccc(S(=O)(=O)N2CCC(C(=O)NNC(=O)c3ccccc3)CC2)cc1	0.71
C/C(=N\NC(=O)c1cc(-c2ccncc2)nc2ccccc12)c1ccc(OC(F)F)cc1	0.28
C#CCNC(=O)C1=C[C@H](c2ccc3c(c2)OCO3)C[C@H](OCCCCO)O1	-6.12
CCCCNC(=O)COC(=O)c1c2c(nc3ccccc13)/C(=C/c1cccs1)CC2	36.5
COc1ccc(NC(=O)COC(=O)c2c3c(nc4ccccc24)CCCC3)cc1	-13.1
CC(C)CNC(=O)COC(=O)c1c2c(nc3ccccc13)/C(=C/c1cccs1)CC2	32.2
CCc1cccc(C)c1NC(=O)COC(=O)c1c2c(nc3ccccc13)/C(=C\c1cccs1)CCC2	1.95
COc1ccc(-c2[nH]ncc2CN2CCC(N3CCSCC3)CC2)cc1F	-4.08
CCOC(=O)C(/C=C(\C#N)C(=O)OCC)=C(/N)N1CCN(c2ccc(OC)cc2)CC1	6.53
CCOC(=O)C(/C=C(\C#N)C(=O)OCC)=C(/N)N1CCN(c2ccccc2)CC1	-0.44
COc1ccc(C(=O)Nc2ccc(Cl)cn2)cc1Cl	12.4
COC(=O)c1cc(NC(=O)CSc2nc(C)cc(=O)[nH]2)cc(C(=O)OC)c1	-18.1
CC(=O)Nc1ccc(N/C(N)=N/c2nc(C)cc(C)n2)cc1	4.6
Cc1ccc(N/C(N)=N/c2nc(C)cc(C)n2)cc1	-3.3
Cn1ccnc1Sc1ccc(/C=N/NC(=O)c2ccccc2[N+](=O)[O-])cc1[N+](=O)[O-]	-13.1
NC(=O)CSc1nnc(COc2ccccc2)n1CCc1ccccc1	-4.55
Cc1ccc(CNC(=O)C23CN(Cc4ccccc4)CC2C(c2ccc([N+](=O)[O-])cc2)=NO3)cc1 (stereo not drawn)	7.16
CCc1c(C)c(C#N)c2nc3ccccc3n2c1N(C)C	-1.31
CCCCCc1c(C)c(C#N)c2nc3ccccc3n2c1-n1ccnc1C	-1.65
Cc1cc(NCCCO)n2c(nc3ccccc32)c1C#N	1.01
Cc1c(Cc2ccccc2)c(NCCN(C)C)n2c(nc3ccccc32)c1C#N	-1.57

Structure (SMILES)	inhibition [%]
COC(=O)c1cc(C(=O)OC)cc(N2C(=O)CN=C2Nc2nc(C)cc(C)n2)c1	-5.98
Cc1cc(C)c(NC(=O)c2c[nH]c(=S)n2-c2ccc(F)cc2)c(C)c1	-1.12
COc1ccc(-c2nc(C#N)c(NCCN(C)C)o2)cc1	-2.85
COc1cccc(-c2csc(N3CCN(C(=O)Nc4ccc(F)cc4)CC3)n2)c1	20.3
COc1cccc(NC(=O)N2CCN(c3nc(-c4cccc(OC)c4)cs3)CC2)c1	79.8
COc1cccc(-c2csc(N3CCN(C(=O)Nc4ccc(Cl)cc4)CC3)n2)c1	80
COc1cccc(-c2csc(N3CCN(C(=O)Nc4ccccc4OC)CC3)n2)c1	0.17
CCOP(=O)(OCC)C1(O)C(=O)Nc2ccc(Br)cc21 (stereo not drawn)	0.14
CCC1(C)Cc2c(sc3nnn(CC(=O)Nc4ccccc4)c(=O)c23)CO1 (stereo not drawn)	-3.81
CCOc1ccc(NC(=O)C(CC(=O)O)Cc2ccccc2)cc1 (stereo not drawn)	-4.45
O=c1oc2ccccc2cc1-c1ccc(O)cc1	30.4
Cc1cccc(-c2noc(-c3ccoc3C)n2)c1	8.21
COc1ccccc1-c1nc(-c2cccc(C)c2)no1	9.74
Cc1ccc(-c2csc(Cc3nc(-c4cc5ccccc5oc4=O)cs3)n2)cc1	-1.52
O=c1oc2ccccc2cc1-c1nc(-c2ccccc2)no1	23.2
O=c1oc2ccccc2cc1-c1ccccc1	-5.07
COC(=O)c1sc(SC)c(S(=O)(=O)C(C)C)c1N/N=C(\C#N)C(=O)c1ccccc1	-10.6
COc1ccc(Cn2cc3c(-c4ccc(F)cc4)nnc-3c3cc(OC)c(OC)cc32)cc1	64.8
CCOCC(=O)Nc1cc(Cl)ccc1C	-11.6
On1c(-c2ccccc2Cl)nc2ccccc21	12.4
COc1ccc(CNC(=O)CC2C(=O)NCCN2CC(C)(C)C)c(OC)c1 (stereo not drawn)	-2.94
Cc1ccccc1OC(C)C(=O)NCc1cccnc1 (stereo not drawn)	1.38
CCOC(=O)C1=C(CSCC(=O)OC)NC(=O)NC1c1cc(C)ccc1C (stereo not drawn)	0.6
Cc1cc(C)nc(NC(=O)/C=C/c2ccccc2Cl)c1	9.12

Structure (SMILES)	inhibition [%]
Cc1cc(C)nc(NC(=O)/C=C/c2ccccc2Cl)n1	-5.04
O=C(Cn1nc(-c2ccccc2)nc1-c1ccccc1)N1CCOCC1	-4.2
COC(=O)[C@@]1(Cc2ccc(F)cc2)[C@H]2c3cc(C(=O)N(C)C)n(Cc4ccccn4)c3C[C@H]2CN1C(=O)c1ccccc1	8.03
OC(COc1ccc2ccccc2c1)Cn1ccnc1 (stereo not drawn)	51.7
O=C(CSCC(=O)N1CCN(c2ccccc2)CC1)Nc1nc(-c2ccc(Cl)s2)cs1	8.45
CCOC(=O)N1CCN(C(=O)CSCC(=O)Nc2nc(-c3ccc(Cl)s3)cs2)CC1	16.6
CCOc1ccc(OCC(O)CNC2CCN(Cc3ccccc3)CC2)cc1 (stereo not drawn)	1.56
OC(CNC1CCCC1)COc1ccc(-c2ccccc2)cc1 (stereo not drawn)	10.9
O=C(OCc1ccc(C(=O)c2ccccc2)cc1)c1cccc(-c2nnc(-c3ccccc3)o2)c1	20.2
O=c1oc(-c2ccccc2NS(=O)(=O)c2ccc3ccccc3c2)nc2ccccc12	7.84
O=C(c1cc(-c2ccncc2)nc2ccc(Cl)cc12)N1CCN(Cc2ccc3c(c2)OCO3)CC1	0.94
CCOc1ccc(NC(=O)Cn2nnc3c(cnn3-c3ccc(F)cc3)c2=O)cc1	3.8
C/C(Cc1ccccc1)=N/NC(=O)CNC(=O)C(c1ccccc1)c1ccccc1	-1.53
CCc1ccc(C2c3[nH]c4ccccc4c3CCN2C(=O)c2cc[n+]([O-])cc2)cc1 (stereo not drawn)	7.89
CCc1ccc(C2c3[nH]c4ccccc4c3CCN2C(=O)c2ccc(=O)n(C)n2)cc1 (stereo not drawn)	37.1
CCNC(=O)N1CCN(C(=O)NCC)CC1	-2.46
Cc1cc(/C=N/n2cnnc2)c(C)n1-c1ccc(Cl)cc1	8.9
Cc1cc(/C=N/n2cnnc2)c(C)n1-c1ccc(Cl)cc1Cl	12.1
CC(=O)Oc1ccc(C(=O)Nc2cc(NC(=O)c3ccc(OC(C)=O)cc3)cc(C(=O)NC(C)(C)C)c2)cc1	-1.93
CCN1CCC(O)(c2ccccc2)C(C(=O)c2ccccc2)C1 (stereo not drawn)	50.9
CCCCN1CCC(O)(c2ccccc2)C(C(=O)c2ccccc2)C1 (stereo not drawn)	5.96
O=S(=O)(N1CCOCC1)N1CCN(c2ccc(F)cc2)CC1	-7.1
Nc1c(C(=O)OCC(=O)NCc2ccccc2)[nH]c(=O)[nH]c1=O	-4.41
Cc1[nH]c(=O)[nH]c(=O)c1/C=C/C(=O)O	-8.34

Structure (SMILES)	inhibition [%]
CCOc1ccc2nc(SCC(=O)N(C)C)[nH]c2c1	-11.1
CO/N=C(/CS(=O)Cc1ccc(Cl)cc1)c1ccc(Cl)cc1 (stereo not drawn)	1.17
CCCNS(=O)(=O)c1ccc(OCC(=O)NCCC2=CCCCC2)cc1	13.8
COC(=O)COc1ccc(S(=O)(=O)NCCC2=CCCCC2)cc1	25.1
Cc1cccc(C)c1NC(=O)CNC(=O)CCC(=O)c1cccs1	-5.43
CC(C)c1ccc(NC(=O)c2csnn2)cc1	-0.83
Cc1ccc(NC(=O)c2snc3ccc(Cl)cc23)cc1C	6.9
Cc1ccc(-c2nc3ccccc3n3nnnc23)cc1	4.17
Cc1ccc2nc(N3CCN(c4cccc(C)c4C)CC3)c3nnnn3c2c1	-7.81
CC(C)CNC(=O)CN1C(=O)NC(Cc2c[nH]c3ccccc23)C1=O (stereo not drawn)	-13.9
O=C(NCC1CCN(S(=O)(=O)c2ccccc2)CC1)Nc1ccccc1	10.3
O=C(N/N=C/c1cccc(O)c1)c1ccccc1O	-7.64
Cc1ccc(Cn2ccc(=O)c(OCc3ccccc3)c2C)cc1	1.78
Cc1ccc(Cn2ccc(=O)c(Cc3c(Cl)cccc3Cl)c2C)cc1	0.62
CC(C)=Nc1ccccc1C1COC(=O)C1=N (stereo not drawn)	-1
COc1ccccc1NC(=O)O/N=C(\N)c1ccccc1	11.1
Cc1nc(CC(=O)c2ccc(O)c(C)c2O)cs1	7.54
Cc1nnc(SCC(=O)N2CCC(c3noc4ccc(F)cc34)CC2)s1	-0.75
O=C(CSc1ccc2ccccc2n1)N1CCC(c2noc3ccc(F)cc23)CC1	-2.15
COC(=O)C[C@H]1c2cc(C(F)(F)F)ccc2S(=O)(=O)N1C1CCCC1	-3.21
O=C(Cc1ccc(Br)cc1)Nc1ccc(Cl)cc1	-2.03

— PubChem BioAssay AID1626 (SRMLSC, 2009)
